HP1b binding inh: HTS for Inhibitors of HP1-beta Chromodomain Interactions with Methylated Histone Tails. Chromobox protein homolog 1 (Homo sapiens), P83916. AlphaScreen HP1-beta / biotin-H3K9me3 peptide binding. Potency, µM (top dose mostly 114 µM), without a hit: at the highest dose activity change, negative = inhibition, actives largely listed as inhibitors. 390,000 compounds, 0.56% hits. AID 540317, 2011; note: nearly all actives have a fitted effect of over 70% in size
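Compound inhibition of the preformed complex between 50 nM HP1-beta and 50 nM biotinylated H3K9me3 peptide was read by AlphaScreen. Buffer was PBS pH 7.4 with 0.01% Tween-20. Incubations ran 30 min at room temperature, with 10 ug/mL donor/acceptor beads.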
PLK1 PBD inh: qHTS for Inhibitors of PLK1-PDB (polo-like kinase 1 - polo-box domain): Primary Screen | Serine/threonine-protein kinase PLK1 (Homo sapiens), P53350 | Plk1 PBD binding of FITC phosphopeptide, fluorescence polarization | Potency, µM, for inactives: max response, negative = inhibition, most hits filed as inhibitors | 360,000 compounds, 2.8% hits | AID 720504, 2013; note: series mostly up to about 57 µM; % is set by controls: 0 for no effect and ±100 for the full control effect; nearly all actives have a fitted effect of over 65% in size
JMJD2A Tudor inh: qHTS Assay for Inhibitors of JMJD2A-Tudor Domain. 390,000 compounds, 4.4% hits. Lysine-specific demethylase 4A (Homo sapiens), O75164. AlphaScreen JMJD2A-Tudor / H3K4me3 peptide binding. Potency, µM (highest dose often 114 µM), for inactives: at the highest dose activity change, negative = inhibition, most hits filed as inhibitors; note: % is set by controls: 0 for no effect and ±100 for the full control effect; nearly all actives have a fitted effect of over 50% in size
G9a block: qHTS Assay for Inhibitors of Histone Lysine Methyltransferase G9a; G9a H3K9 monomethylation, AlphaScreen, 2 h; 350,000 compounds, 8.8% hits; Potency, µM (doses to about 102 µM), for inactives: at the highest dose activity, negative = inhibition, usual class: inhibitors; note: % is set by controls: 0 for no effect and ±100 for the full control effect; nearly all actives have a fitted effect of over 75% in size
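Using a bead-based AlphaScreen, monomethylated H3K9 product from 2 h room-temperature reactions (G9a 20 nM, peptide 500 nM, SAM 20 uM) was detected with 0.5 ug/mL rabbit anti-H3K9me1 antibody.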
BAZ2B block: qHTS Assay for Inhibitors of BAZ2B; Bromodomain adjacent to zinc finger domain protein 2B (Homo sapiens), Q9UIF8; AlphaScreen BAZ2B-H3K14Ac peptide displacement; Potency, µM (doses to about 114 µM), inactives show top-dose activity change, negative = inhibition, hits mostly inhibitors; 360,000 compounds, 4.4% hits; AID 504333, 2011; note: % is set by controls: 0 for no effect and ±100 for the full control effect; nearly all actives have a fitted effect of over 60% in size
Target sequence (Q9UIF8 whole entry, looked up, the tested form may be a part): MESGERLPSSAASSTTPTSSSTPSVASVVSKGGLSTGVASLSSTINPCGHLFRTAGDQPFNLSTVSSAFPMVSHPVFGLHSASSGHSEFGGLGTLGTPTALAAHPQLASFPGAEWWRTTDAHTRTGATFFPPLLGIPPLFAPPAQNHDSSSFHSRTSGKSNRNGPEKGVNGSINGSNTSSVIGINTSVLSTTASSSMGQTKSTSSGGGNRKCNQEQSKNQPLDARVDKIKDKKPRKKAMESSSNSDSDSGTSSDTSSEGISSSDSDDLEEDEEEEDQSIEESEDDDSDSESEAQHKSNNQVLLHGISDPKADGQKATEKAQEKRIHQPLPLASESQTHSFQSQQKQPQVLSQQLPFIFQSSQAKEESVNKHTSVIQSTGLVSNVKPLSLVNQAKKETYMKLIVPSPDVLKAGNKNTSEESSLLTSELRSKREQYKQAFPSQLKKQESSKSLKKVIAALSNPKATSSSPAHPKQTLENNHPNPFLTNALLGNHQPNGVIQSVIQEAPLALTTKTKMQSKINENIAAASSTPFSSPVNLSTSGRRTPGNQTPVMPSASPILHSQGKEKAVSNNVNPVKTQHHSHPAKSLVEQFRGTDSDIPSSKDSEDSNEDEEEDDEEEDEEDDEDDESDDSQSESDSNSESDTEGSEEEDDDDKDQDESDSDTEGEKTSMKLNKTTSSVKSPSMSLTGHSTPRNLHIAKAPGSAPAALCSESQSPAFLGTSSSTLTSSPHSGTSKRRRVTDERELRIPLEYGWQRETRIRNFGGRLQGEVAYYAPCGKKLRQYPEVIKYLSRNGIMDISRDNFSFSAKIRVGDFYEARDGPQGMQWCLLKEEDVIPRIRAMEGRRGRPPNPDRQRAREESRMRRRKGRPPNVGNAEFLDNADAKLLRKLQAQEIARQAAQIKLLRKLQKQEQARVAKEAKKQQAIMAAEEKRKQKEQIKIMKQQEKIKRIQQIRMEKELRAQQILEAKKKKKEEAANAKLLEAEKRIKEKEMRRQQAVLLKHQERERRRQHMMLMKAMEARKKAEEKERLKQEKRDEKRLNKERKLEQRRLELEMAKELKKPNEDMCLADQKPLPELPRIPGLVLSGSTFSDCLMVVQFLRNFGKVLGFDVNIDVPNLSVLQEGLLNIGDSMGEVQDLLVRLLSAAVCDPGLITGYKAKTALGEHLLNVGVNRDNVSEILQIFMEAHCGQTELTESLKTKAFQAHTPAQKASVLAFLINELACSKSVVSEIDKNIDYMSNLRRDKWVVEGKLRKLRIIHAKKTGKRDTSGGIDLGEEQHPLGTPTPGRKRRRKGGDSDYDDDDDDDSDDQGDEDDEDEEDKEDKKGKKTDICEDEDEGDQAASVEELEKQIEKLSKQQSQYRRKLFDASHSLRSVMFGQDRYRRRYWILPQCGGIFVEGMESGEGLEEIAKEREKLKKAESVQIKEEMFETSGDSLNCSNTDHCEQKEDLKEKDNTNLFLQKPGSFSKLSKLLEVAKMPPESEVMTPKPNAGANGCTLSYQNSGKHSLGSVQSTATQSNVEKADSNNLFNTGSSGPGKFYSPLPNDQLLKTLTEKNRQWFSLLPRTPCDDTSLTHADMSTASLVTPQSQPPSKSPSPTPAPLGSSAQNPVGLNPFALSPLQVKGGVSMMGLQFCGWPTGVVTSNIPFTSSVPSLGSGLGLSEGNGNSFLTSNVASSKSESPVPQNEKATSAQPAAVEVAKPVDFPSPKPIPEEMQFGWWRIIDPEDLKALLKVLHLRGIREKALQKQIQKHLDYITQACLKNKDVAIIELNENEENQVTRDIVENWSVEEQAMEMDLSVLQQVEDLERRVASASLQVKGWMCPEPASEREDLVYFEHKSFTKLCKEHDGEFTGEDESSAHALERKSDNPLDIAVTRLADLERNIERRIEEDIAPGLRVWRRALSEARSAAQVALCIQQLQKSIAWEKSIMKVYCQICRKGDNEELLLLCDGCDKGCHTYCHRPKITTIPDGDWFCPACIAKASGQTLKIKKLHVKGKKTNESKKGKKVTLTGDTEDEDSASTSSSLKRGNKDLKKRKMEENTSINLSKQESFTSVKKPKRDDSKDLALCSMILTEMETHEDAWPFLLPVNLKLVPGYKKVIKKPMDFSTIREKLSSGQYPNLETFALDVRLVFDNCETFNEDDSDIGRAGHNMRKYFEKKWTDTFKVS
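Inhibition is scored as reduced AlphaScreen emission. The BAZ2B/b-H3(5-23)K14Ac complex (50 nM each) in PBS pH 7.4, 0.01% Tween-20 meets compound (up to 110 uM) for 30 min at RT before bead addition.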
Sfp inh: qHTS Assay for Inhibitors of Bacillus subtilis Sfp phosphopantetheinyl transferase (PPTase) | 4'-phosphopantetheinyl transferase ffp (Bacillus subtilis), Q9F4F7 | Biochemical Sfp PPTase activity, qHTS | Potency, µM, without a hit: largest response in the series, negative = inhibition, most hits filed as inhibitors | 310,000 compounds, 3.5% hits | AID 1490, 2009;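 note: the enzyme is Sfp with the accession as filed and its product quenches rhodamine fluorescence; 0% = enzyme reaction without inhibitor and -100% = no enzyme wells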
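Step 1, compound plus 15 nM Sfp-PPTase, 15 min, room temperature. Step 2, add rhodamine-CoA (5 uM) and BHQ-2-YbbR (12.5 uM). Step 3, read 525/598 nm fluorescence at 0 and 30 min.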
Numbers without * were called inactive; ? = inconclusive; · = not tested or not shown; [ ] = remark or other dose. A selection: hits, their analogues and other compounds. The true share with any hit is near 12%. Calls come from the whole dose curve; as a rule, active = well fitted curve in the direction sought with a large enough effect; inconclusive = small, poorly fitted or top-dose-only effect, or another doubt; inactive = no such curve, though single readings can be large; an effect the other way counts as inactive or inconclusive. Potency is the fitted concentration of half-maximal effect.

SMILES | HP1b binding inh | PLK1 PBD inh | JMJD2A Tudor inh | G9a block | BAZ2B block | Sfp inh
O=[N+]([O-])c1ccc(SCCc2ccccn2)cc1 | -17% | 17µM* | -33% | 13µM* | -21% | ?
CCOC(=O)c1c(-c2cccc([N+](=O)[O-])c2)csc1NC(=O)CCCOc1ccccc1OC | ? | 30µM* | -35% | ? | -1% | 3%
CCN(CC)CCCN1C(=O)c2oc3ccccc3c(=O)c2C1c1cccnc1 (centres undefined) | 14% | -5% | ? | 50µM* | -1% | 13%
O=C(NCc1ccccc1)C1CCC(=O)N(CCN2CCOCC2)C1 (centres undefined) | 52% | -9% | -4% | 22% | 2% | 28%
CCCCCCCCCCCCCCC/C=C/[C@@H](O)[C@H](NC(=O)CCCCCCCCCCCCC)OC (tested in a mixture with another compound) | · | · | · | 20µM* | · | ·
COc1ccc(NC(=O)c2c3c(nc4ccccc24)CCC3)cc1S(=O)(=O)N1CCOCC1 | -30% | ? | ? | ? | 50µM* | 14%
CCN(CC)S(=O)(=O)c1cc(OC)ccc1N=Nc1ccc(O)c2ncccc12 | ? | -20% | 13µM* | 8.9µM* | 20µM* | 2%
Cc1ccc(S(=O)(=O)Nc2ccncc2)c(C)c1 | 3% | -5% | 89µM* | -92% | -3% | 6%
CC1=NN(C(N)=S)C(=O)C1N=Nc1cccc(C(=O)O)c1 (centres undefined) | 12% | ? | 4µM* | 0.71µM* | -22% | 45µM*
CCCN1CCC(N2CCN(c3ccc([N+](=O)[O-])cc3)CC2)CC1 | ? | -7% | 20µM* | · | 45µM* | -24%
CC(C)c1nnc(NC(=O)Cc2cccs2)s1 | 23% | -13% | -29% | 4%[59 µM] | -4% | 6%
C[C@H]1COc2cc(N3CCC[C@@H]3CO)ccc2S(=O)(=O)N1 | · | -4% | · | · | · | ·
Cc1ccc(S(=O)(=O)Cn2nnnc2C(C(C)C)N2CCC(O)CC2)cc1 (centres undefined) | 51% | 0% | -6% | 9% | -4% | 5%
CC(=O)c1ccc(NC(=O)c2nc(-c3ccccc3)n(-c3ccc(C)cc3)n2)cc1 | 14% | · | -19% | ? | -2% | ·
COc1ccc(-c2cn[nH]c2-c2ccc(OCc3ccc([N+](=O)[O-])cc3)cc2O)cc1OC | 5% | -4% | ? | 11%[12.7 µM] | -28% | 32%
O=C(NNc1c2ccccc2nc2ccccc12)c1ccccc1Cl | 28% | -1% | -3% | 26% | -33% | 7%
O=C1C=C(c2ccc(O)cc2)C[C@@H](c2ccc3c(c2)OCO3)C1 | 1% | -6% | ? | 15%[0.501 µM] | 4% | ·
C=CCSc1nc2c(c(=O)[nH]c(=O)n2C)n1CC | ? | 24µM* | -20% | ? | 1% | 14µM*
Cc1ccc(CNC(=O)c2ccc(S(=O)(=O)N3CCCCCC3)cc2)cc1 | · | 2% | · | · | · | ·
COc1cc(C(=O)NC(=S)Nc2ccc(Cl)cn2)cc(OC)c1OC | -1% | 24µM* | 16µM* | 4% | -9% | -16%
CC1CCN(CC(CS(=O)(=O)c2ccc([N+](=O)[O-])cc2)N2CCC(C)CC2)CC1 (centres undefined) | 21% | ? | -13%[11.4 µM] | · | -2% | 0%
CCOc1ccc2oc(=O)cc(CN3CCN(C(=O)c4ccc(OC)c(OC)c4)CC3)c2c1 | 37% | · | -6% | ? | -15% | ·
COn1c2c(c3c4no[n+]([O-])c4ccc31)CCCC2 | 11% | 0% | -15% | -16% | -28% | 11%
Cc1cccc(-c2nc3ccccc3c(=O)n2NC(=S)N(C)C)c1 | -47% | 3µM* | 89µM* | 8.9µM* | -5% | 32µM*
COc1ccc(NS(=O)(=O)c2ccc(NC(=S)NCC3CCCO3)cc2)cc1 (centres undefined) | 7% | -20% | -21% | -2% | 7% | -26%
SMILES | HP1b binding inh | PLK1 PBD inh | JMJD2A Tudor inh | G9a block | BAZ2B block | Sfp inh
CN(C)c1ncc2nc(CCc3ccccc3)c(=O)n(C[C@H]3CCCO3)c2n1 | · | · | · | 7%[12.7 µM] | · | -23%
CSc1ccc2nnc(-c3ccc(C)cc3)n2n1 | 20%[57 µM] | · | -20%[57.1 µM] | · | · | ·
COc1ccc(NC(=O)CSc2nc3ccsc3c(=O)n2CCC(=O)O)c(OC)c1 | 37% | -4% | 5% | -1% | -15% | 9%
COC(=O)C1=C(C)N(C)C(=O)NC1c1cc2c(cc1[N+](=O)[O-])OCO2 (centres undefined) | 29% | -19% | -2% | ? | 50µM* | 14µM*
COc1cc(C(=O)ON=C2C(C)=CC(=O)C=C2C)cc(OC)c1OC | 21% | ? | -12% | 32µM* | ? | 0%
Cc1ccc(-c2nc(S(=O)(=O)c3ccc(F)cc3)c(SCC(=O)NCC3CCCO3)o2)cc1 (centres undefined) | -19% | 19µM* | -19%[57.1 µM] | 14µM* | 1% | -7%
O=C(NCCCCc1ccccc1)C12CN(Cc3ccccc3)CC1C(c1cccc([N+](=O)[O-])c1)=NO2 (centres undefined) | -22% | -14% | -35% | ? | -26% | 8%
COc1ccc(CCNC(=O)C23CN(Cc4ccccc4)CC2C(c2ccc([N+](=O)[O-])cc2)=NO3)cc1 (centres undefined) | -4% | 1% | -30% | ? | 11% | 50µM*
O=[N+]([O-])c1cc(C(F)(F)F)ccc1NC1CCN(Cc2ccccc2)CC1 | 50µM* | -8% | 35µM* | 35µM* | 25µM* | -5%
O=C(CCS(=O)(=O)c1ccc(F)cc1)Nc1nc(-c2ccccn2)cs1 | 23% | -8% | 5% | ? | ? | -11%
COc1ccc(Cl)cc1NC(=S)N(CCCN1CCOCC1)Cc1cn(C)c2ccccc12 | ? | 6µM* | ? | 10µM* | ? | 13µM*
c1ccc(Nc2nc(-c3ccncc3)cs2)cc1 | 17% | 0% | -11% | ? | 4% | -16%
Cc1nc(C(=O)O)cc2c1[nH]c1ccccc12 | 67% | -4% | 79µM* | 12%[12.7 µM] | 50µM* | ·
CN(C)c1ccc(NC(=O)c2sc(SCC(=O)Nc3nccs3)nc2N)cc1 | ? | -11% | ? | ? | 40µM* | -10%
Cc1nnc(C)n1/N=C/c1cccnc1 | 42% | -1% | 6% | 1%[59 µM] | 0% | 20%
O=C(/C=C/c1ccccc1)Oc1ccc(C(=S)N2CCOCC2)cc1 | 14% | -15% | -15%[11.4 µM] | -24% | -1% | -11%

Assay outcomes from PubChem.
